Columns and labels:
PEG-3 [1] = molecular target: PEG-3 (UniProt Q6IN02); test: inhibition of PEG-3 promoter-driven reporter – cell-based, HeLa, luciferase, CREF/GAPDH counter-screen panel, dose response (AID 624167); details: CREF/GAPDH counter-screens; HeLa PEG-Prom luciferase reporter, overnight, run 1, dose range 1, at 100 µM (top of the series) unless noted
PEG-3 [2] = molecular target: PEG-3 (UniProt Q6IN02); test: as above; details: CREF/GAPDH counter-screens; HeLa PEG-Prom luciferase reporter, overnight, run 2, dose range 1, at 100 µM (top of the series) unless noted
[3] = molecular target: Tumor necrosis factor receptor superfamily member 10B (Homo sapiens) (UniProt O14763); test: viability loss of caspase-8 NB7 cells with TRAIL – with/without TRAIL, luminescence panel, confirmation (AID 651596); details: NB7 neuroblastoma + caspase-8, TRAIL sensitization, NB7 Caspase-8, with TRAIL, mean of runs, at 10 µM, stronger effect = higher value
[4] = as above; details: NB7 neuroblastoma + caspase-8, without TRAIL, NB7 Caspase-8, without TRAIL, mean of runs, at 10 µM
Rat fibroblasts (CREF) [5] = test: inhibition of PEG-3 promoter-driven reporter – cell-based, HeLa, luciferase, CREF/GAPDH counter-screen panel, dose response (AID 624167); details: CREF/GAPDH counter-screens; run 1, dose range 1, at 100 µM (top of the series)
Rat fibroblasts (CREF) [6] = test: as above; details: CREF/GAPDH counter-screens; run 2, dose range 1, at 100 µM (top of the series)
[7] = NFkB reporter suppression in cystic fibrosis bronchial cells – cell-based, uHTS hits, panel, cytotoxicity readout, dose response (AID 624344); details: CF bronchial epithelial cells, PAF-induced NFkB reporter inhibition, with PAF, run 1; at 79 µM (top of the series) unless noted
[8] = as above; details: CF bronchial epithelial cells, PAF-induced NFkB reporter inhibition, with PAF, run 2; at 79 µM (top of the series) unless noted

Chain of Tumor necrosis factor receptor superfamily member 10B (Homo sapiens) (O14763 whole entry, looked up): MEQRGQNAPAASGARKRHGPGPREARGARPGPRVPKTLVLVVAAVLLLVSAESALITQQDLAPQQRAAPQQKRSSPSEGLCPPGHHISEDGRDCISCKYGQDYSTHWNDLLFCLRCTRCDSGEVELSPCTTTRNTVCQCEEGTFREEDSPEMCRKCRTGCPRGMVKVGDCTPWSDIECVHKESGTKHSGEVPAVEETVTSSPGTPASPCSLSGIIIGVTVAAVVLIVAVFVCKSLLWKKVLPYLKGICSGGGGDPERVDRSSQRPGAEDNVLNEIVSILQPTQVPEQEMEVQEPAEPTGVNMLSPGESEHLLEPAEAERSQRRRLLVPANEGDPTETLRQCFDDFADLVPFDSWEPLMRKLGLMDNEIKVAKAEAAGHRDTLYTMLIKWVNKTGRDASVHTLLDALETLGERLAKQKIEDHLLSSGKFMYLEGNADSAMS
Chain of PEG-3 (Q6IN02 whole entry, looked up): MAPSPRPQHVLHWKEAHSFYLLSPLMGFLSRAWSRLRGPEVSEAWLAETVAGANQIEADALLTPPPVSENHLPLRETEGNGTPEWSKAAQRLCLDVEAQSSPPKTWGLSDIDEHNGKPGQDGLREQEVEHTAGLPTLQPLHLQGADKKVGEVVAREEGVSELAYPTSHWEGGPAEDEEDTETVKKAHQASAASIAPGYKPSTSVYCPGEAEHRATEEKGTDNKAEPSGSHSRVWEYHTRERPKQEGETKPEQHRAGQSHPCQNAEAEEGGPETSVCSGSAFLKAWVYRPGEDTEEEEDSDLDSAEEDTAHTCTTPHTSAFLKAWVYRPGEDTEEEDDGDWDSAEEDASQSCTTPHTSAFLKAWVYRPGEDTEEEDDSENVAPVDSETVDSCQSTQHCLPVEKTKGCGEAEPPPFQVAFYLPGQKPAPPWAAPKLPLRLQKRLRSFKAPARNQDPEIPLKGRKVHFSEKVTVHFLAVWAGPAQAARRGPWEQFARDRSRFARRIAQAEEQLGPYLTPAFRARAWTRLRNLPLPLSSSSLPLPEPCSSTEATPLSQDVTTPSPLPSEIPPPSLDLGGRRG

Row | Structure (SMILES) | inhibition (PEG-3 [1]) | inhibition (PEG-3 [2]) | activity [3] | activity [4] | inhibition (Rat fibroblasts (CREF) [5]) | inhibition (Rat fibroblasts (CREF) [6]) | inhibition [7] | inhibition [8]
1 | Cc1cc(C)c2sc(N(CCCN(C)C)C(=O)c3ccc(S(=O)(=O)N(C)C4CCCCC4)cc3)nc2c1 | 98.8% | 101% | 17.8% | 4.92% |  |  |  | 
2 | Cc1noc(-c2ccc(Cl)cc2)c1C(=O)O/N=C(\N)c1ccc(C(C)(C)C)cc1 | 99.2% | 101% | 99.3% | 97.5% |  |  |  | 
3 | Cc1nn(C(C)(C)C)c(C)c1/C=N/OC(=O)Nc1ccc(Cl)cc1 | 98.8% | 98.3% | 94.2% | 91.5% |  |  |  | 
4 | O=c1c2ccccc2oc2cc(C#CC3(O)CCCCC3)ccc12 | 102% | 102% | 87.3% | 85.3% |  |  |  | 
5 | N/C(=N\OC(=O)c1ccccc1)C(Cc1ccccc1)C(=O)NOC(=O)c1ccccc1 (stereo not drawn) | 97.4% | 99.1% | 98% | 97.8% |  |  |  | 
6 | C=CCn1c(C)cc(C(=O)CN2C(=O)c3ccccc3S2(=O)=O)c1C | 94.5% | 96.6% | 88.8% | 91.4% | 99.2% | 96.4% |  | 
7 | CN1CCN(c2ccc(NC(=O)N3CCc4ccccc43)cc2)CC1 | 87.9% | 92.8% | 70.6% | 65.9% |  |  |  | 
8 | Cc1ccc2sc(N(CCCN(C)C)C(=O)c3ccc(S(=O)(=O)N(C)Cc4ccccc4)cc3)nc2c1C | 102% | 99.1% | 44% | 32.9% |  |  |  | 
9 | CS(=O)(=O)c1ccc2nc(NC(=O)CCS(=O)(=O)c3ccccc3)sc2c1 | 85% | 92.7% |  |  |  |  | 98.1% | 97.7%
10 | CCc1nccn1C(=O)c1cnn2c(C(F)F)cc(-c3ccc(C)cc3)nc12 | 99.1% | 102% |  |  |  |  | 102% | 115%
11 | COc1cccc(CN(C)C(=O)C(CCSC)NS(=O)(=O)c2ccc3c(c2)OCCO3)c1OC (stereo not drawn) | 73.9% | 99.1% |  |  |  |  | 110% | 106%
12 | COc1nc(N)c(C#N)c(-c2ccc(N(C)CCC#N)cc2)c1C#N | 52.9% | 53% |  |  |  |  | 97.1% [at 39.5 µM] | 84.4% [at 39.5 µM]
13 | Cc1ccc(N(Cc2cc(=O)[nH]c3ccccc23)C(=O)CCl)c(C)c1 | 101% | 99.2% | 96.8% | 96.5% |  |  |  | 
14 | COc1ccc(C(C(=O)NCC2CCCO2)N(Cc2cccs2)C(=O)c2snc(C(N)=O)c2N)cc1 (stereo not drawn) | 47.8% | 28.4% |  |  |  |  | 109% | 101%
15 | CCCCCCCCCCCCCCC(O)C[N+](C)(CCO)CCO (stereo not drawn) | 94.8% | 101% | 94.9% | 96.5% |  |  | 95.6% | 96.1%
16 | CC1CCCCN1S(=O)(=O)c1ccc(C(=O)N(CCCN(C)C)c2nc3ccc(Br)cc3s2)cc1 (stereo not drawn) | 102% | 102% | 22.4% | 17.7% |  |  |  | 
17 | COc1ccc(Nc2nc(-c3ccccc3)nc3ccccc23)cc1S(=O)(=O)N1CCOCC1 | 61.7% | 59.1% | 33% | 25.6% |  |  | 97.7% | 106%
18 | CN(C)c1ccc(C(C(=O)NCc2ccccc2)N(Cc2ccco2)C(=O)c2snc(C(N)=O)c2N)cc1 (stereo not drawn) | 21.1% | 29.3% |  |  |  |  | 109% | 104%
19 | CC(/C=C/c1ccccc1)=N/NC(=O)c1cc([N+](=O)[O-])cc([N+](=O)[O-])c1 | 94.6% | 86.3% | 21.2% | 30.8% | 47.1% |  |  | 
